The campaign covered roughly 390,000 compounds. About 17,000 (4.4%) were called active. Another 8% or so got no clear call; they are omitted. The rule behind the calls is not given here. Only a selection was taken, and actives are over-represented in it overall.
Biological target: T1, Lysine-specific demethylase 4A (Homo sapiens) (UniProt O75164)
T1 sequence (whole entry): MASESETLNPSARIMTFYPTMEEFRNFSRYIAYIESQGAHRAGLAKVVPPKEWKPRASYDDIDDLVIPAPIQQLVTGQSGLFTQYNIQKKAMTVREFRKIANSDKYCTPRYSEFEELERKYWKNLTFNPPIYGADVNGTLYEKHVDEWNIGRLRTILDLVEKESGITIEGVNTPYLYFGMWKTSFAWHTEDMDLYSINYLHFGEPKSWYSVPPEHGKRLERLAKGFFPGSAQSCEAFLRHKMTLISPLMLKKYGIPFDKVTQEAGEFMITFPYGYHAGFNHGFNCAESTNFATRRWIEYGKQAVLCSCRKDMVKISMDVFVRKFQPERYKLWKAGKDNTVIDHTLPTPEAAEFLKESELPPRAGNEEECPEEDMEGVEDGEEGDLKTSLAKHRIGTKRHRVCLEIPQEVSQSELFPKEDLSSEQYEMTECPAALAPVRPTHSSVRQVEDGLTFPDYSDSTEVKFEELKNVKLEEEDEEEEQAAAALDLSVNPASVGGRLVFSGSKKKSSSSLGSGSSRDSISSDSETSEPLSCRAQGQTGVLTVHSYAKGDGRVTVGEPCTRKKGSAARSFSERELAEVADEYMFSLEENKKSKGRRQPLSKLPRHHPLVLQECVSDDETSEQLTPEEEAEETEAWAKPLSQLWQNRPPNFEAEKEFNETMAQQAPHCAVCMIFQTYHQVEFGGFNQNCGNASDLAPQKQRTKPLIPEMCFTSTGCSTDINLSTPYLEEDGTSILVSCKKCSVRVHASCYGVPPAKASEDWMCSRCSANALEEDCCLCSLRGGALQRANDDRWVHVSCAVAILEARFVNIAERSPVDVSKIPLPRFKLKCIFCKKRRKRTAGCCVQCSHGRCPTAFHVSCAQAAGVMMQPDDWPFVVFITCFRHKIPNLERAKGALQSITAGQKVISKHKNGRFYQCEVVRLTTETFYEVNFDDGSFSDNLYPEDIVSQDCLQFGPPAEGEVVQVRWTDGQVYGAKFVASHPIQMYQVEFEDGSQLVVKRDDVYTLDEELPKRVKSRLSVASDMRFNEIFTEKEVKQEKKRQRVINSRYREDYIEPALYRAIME
Experiment: qHTS Assay for Inhibitors of JMJD2A-Tudor Domain. [Related pubchem assays (depositor defined):AID504402]
Assay type: functional

Potency, active:
CCCc1nnc(NC(=O)C2C(=O)c3cccc4c3N(CC4)C2=O)s1 (stereo not drawn) 44.7 µM
Cl.NC(CCC(=O)O)C(=O)O (stereo not drawn) 3.55 µM
Cl.N[C@@H](CCC(=O)O)C(=O)O 20 µM
